Experimental data published in PubChem BioAssay.
Active and inactive are the calls of the source.

Key:
Albumin (Bos taurus) = Albumin (Bos taurus) (UniProt P02769); test: compounds binding labelled BSA control protein – biochemical, small-molecule microarray, Alexa647 label, 635/667 nm fluorescence, artefact control for SMM control protein annotation, profiling panel (AID 1118); settings: BSA-A647 binding, fluorescence 635 nm, higher = more signal;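 further: score merges 667 nm emission intensity and signal-to-noise per printed compound spot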
Chain of Albumin (Bos taurus) (P02769 whole entry, looked up): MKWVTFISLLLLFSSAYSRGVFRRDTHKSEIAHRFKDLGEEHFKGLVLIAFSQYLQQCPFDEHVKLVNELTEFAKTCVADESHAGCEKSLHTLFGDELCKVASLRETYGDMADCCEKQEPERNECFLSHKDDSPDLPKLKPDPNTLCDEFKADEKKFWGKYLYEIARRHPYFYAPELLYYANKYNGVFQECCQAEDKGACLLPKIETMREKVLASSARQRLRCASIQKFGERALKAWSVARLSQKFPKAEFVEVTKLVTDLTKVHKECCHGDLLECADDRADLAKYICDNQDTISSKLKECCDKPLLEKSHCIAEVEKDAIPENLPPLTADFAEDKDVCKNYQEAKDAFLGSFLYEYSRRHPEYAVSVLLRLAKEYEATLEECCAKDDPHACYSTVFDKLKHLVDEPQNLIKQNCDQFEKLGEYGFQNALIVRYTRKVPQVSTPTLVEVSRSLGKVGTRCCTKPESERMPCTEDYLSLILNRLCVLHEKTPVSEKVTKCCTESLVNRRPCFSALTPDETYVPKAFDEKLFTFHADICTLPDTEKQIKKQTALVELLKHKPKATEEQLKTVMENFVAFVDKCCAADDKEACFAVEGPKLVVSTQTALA

[1] = probe aXIP binding to arrayed compounds – biochemical, NeuroSMM set, 635/667 nm fluorescence, primary screen (AID 1119); settings: small-molecule microarray, higher = more signal, called active from +8 up or from −8 down;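 further: probe is the protein aXip251-270 applied at 1 µg/mL to compound-printed slides; binding of probe to printed compounds measured as 667 nm fluorescence plus signal to noise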
[2] = probe aNOTCH3 binding on compound microarray – biochemical, small-molecule microarray, 635/667 nm fluorescence, primary screen (AID 1120); settings: higher = more signal;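 further: probe is a biotin-tagged antibody raised against NOTCH3 rather than NOTCH3 protein; score merges spot fluorescence near 667 nm with spot signal to noise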
[3] = probe aNOTCH2 binding on compound microarray – biochemical, small-molecule microarray, 635/667 nm fluorescence, primary screen (AID 1121); settings: higher = more signal;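 further: score merges feature fluorescence read at 667 nm with its signal to noise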
[4] = biological target: Carbonic anhydrase 2 (Homo sapiens) (UniProt P00918); test: compounds binding carbonic anhydrase 2 – biochemical, small-molecule microarray, Alexa647-labelled CAII, profiling panel (AID 1122); settings: CAII-A647 binding fluorescence, higher = more signal
[5] = COS7 lysate on small-molecule microarray, probe aHis, 635 nm (AID 1123); settings: COS7 cell lysate, fluorescence, higher = more signal;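 further: z-score combines 667nm fluorescence intensity with signal-to-noise per printed compound spot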
[6] = probe aLAP1 signal on lysate-treated microarray – cell lysate, small-molecule microarray, COS7 lysate, primary screen (AID 1124); settings: probe aLAP1, fluorescence, higher = more signal;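 further: lysate comes from COS7 cells expressing LAP1 and is applied at 0.3 µg/mL; score merges spot fluorescence near 667 nm with signal-to-noise over triplicate slides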
Sam68 (KHDRBS1) = test: compounds binding KHDRBS1 protein – biochemical, small-molecule microarray, 635 nm fluorescence, primary screen (AID 1125); settings: higher = more signal;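 further: score merges 667 nm channel intensity with signal to noise over triplicate slides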
[7] = system: Chordin-like protein 2 (CHRDL2); test: compounds binding chordin-like 2 – biochemical, small-molecule microarray, 635 nm fluorescence, primary screen (AID 1126); settings: fluorescence 635 nm, higher = more signal;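 further: printed compound slides probed with Chrdl2 protein at 4 µg/mL for 1 h at 4 C; score merges 667 nm emission intensity with signal to noise over three replicate slides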
[8] = biological target: Concanavalin-A (Canavalia ensiformis) (UniProt P02866); test: compounds binding concanavalin A lectin – biochemical, small-molecule microarray, Alexa647 label, 635 nm, artefact control for SMM control protein annotation, primary screen (AID 1127); settings: ConA-A647 binding fluorescence, higher = more signal;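 further: z combines 667 nm emission intensity with signal-to-noise across three replicate slides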
Chain of Concanavalin-A (Canavalia ensiformis) (P02866 whole entry, looked up): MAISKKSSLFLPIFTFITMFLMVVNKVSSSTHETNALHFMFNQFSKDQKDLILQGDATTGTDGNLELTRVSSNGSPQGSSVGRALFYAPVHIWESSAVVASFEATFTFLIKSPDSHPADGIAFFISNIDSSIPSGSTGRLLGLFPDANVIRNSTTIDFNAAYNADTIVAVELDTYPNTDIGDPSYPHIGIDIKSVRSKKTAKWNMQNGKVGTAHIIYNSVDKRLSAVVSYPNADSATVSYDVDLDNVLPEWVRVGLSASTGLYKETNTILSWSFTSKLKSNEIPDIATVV

[9] = compounds binding Alexa647 anti-His antibody – biochemical, small-molecule microarray, 635 nm fluorescence, artefact control for SMM control protein annotation, primary screen (AID 1128); settings: higher = more signal;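 further: score merges feature fluorescence with signal-to-noise for each printed compound spot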
[10] = system: Human papillomavirus type 1a E7 protein (residues 1-88); test: HPV1a E7 small-molecule binders, primary screen, biochemical, small-molecule microarray, residues 1-88, 635 nm (AID 1129); settings: small-molecule microarray binding, fluorescence 635 nm; higher = more signal
[11] = biological target: Focal adhesion kinase 1 (Homo sapiens) (UniProt Q05397); test: PTK2 protein binding on printed compound slides – biochemical, small-molecule microarray, 635/667 nm fluorescence, BSA, DTT, primary screen (AID 1130); settings: 635 nm fluorescence, higher = more signal;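 further: composite of spot emission at 667 nm and signal to noise over triplicate slides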
Chain of Focal adhesion kinase 1 (Homo sapiens) (Q05397 whole entry, looked up): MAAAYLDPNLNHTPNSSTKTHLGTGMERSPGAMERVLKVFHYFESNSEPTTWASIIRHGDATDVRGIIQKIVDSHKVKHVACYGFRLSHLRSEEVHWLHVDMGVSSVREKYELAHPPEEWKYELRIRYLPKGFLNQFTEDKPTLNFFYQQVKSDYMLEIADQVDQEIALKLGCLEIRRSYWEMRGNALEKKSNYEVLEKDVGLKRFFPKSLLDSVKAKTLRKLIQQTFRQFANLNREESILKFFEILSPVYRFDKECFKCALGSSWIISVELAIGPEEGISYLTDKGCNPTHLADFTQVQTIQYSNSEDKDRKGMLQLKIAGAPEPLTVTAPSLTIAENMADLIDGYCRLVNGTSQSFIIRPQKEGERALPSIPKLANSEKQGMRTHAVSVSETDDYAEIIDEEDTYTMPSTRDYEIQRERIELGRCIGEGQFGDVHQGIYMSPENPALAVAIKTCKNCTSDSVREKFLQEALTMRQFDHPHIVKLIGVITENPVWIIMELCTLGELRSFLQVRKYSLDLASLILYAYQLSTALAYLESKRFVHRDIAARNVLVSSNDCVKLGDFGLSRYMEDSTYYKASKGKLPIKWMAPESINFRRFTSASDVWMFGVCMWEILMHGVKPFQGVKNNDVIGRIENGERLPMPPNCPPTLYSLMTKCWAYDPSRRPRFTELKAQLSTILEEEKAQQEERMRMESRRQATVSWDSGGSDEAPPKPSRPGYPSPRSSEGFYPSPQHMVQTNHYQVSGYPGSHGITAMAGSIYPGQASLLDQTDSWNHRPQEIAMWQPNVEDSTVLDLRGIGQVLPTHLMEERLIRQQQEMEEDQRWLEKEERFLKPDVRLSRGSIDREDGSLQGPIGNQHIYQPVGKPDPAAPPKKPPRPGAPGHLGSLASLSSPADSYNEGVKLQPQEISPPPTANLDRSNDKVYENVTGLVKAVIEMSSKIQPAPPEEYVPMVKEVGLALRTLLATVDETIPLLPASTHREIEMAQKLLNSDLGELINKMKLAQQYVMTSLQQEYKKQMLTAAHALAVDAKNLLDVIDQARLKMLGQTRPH

[12] = system: Fibrinogen (Alexa647-labelled); test: Alexa647-fibrinogen binding to printed small molecules – biochemical, small-molecule microarray, 635/667 nm fluorescence, artefact control for SMM control-protein annotation, profiling panel (AID 1131); settings: fibrinogen-A647 binding fluorescence, higher = more signal;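 further: z-score merges 667 nm fluorescence with per-spot signal-to-noise over triplicate slides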
[13] = biological target: Follistatin (Homo sapiens) (UniProt P19883); test: FST protein binding to printed compounds – biochemical, small-molecule microarray, 635/667 nm fluorescence, primary screen (AID 1132); settings: 635 nm fluorescence, higher = more signal
Chain of Follistatin (Homo sapiens) (P19883 whole entry, looked up): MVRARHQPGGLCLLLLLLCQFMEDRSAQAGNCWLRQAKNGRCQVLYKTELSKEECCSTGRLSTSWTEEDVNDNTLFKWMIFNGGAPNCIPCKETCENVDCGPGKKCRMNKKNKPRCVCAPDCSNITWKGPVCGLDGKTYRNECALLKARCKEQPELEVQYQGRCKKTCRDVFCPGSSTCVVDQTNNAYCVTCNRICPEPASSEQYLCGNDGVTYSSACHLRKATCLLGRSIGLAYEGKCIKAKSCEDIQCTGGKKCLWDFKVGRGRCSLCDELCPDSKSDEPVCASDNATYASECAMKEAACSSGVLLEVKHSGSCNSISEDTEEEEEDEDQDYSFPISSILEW

[14] = biological target: Fibroblast growth factor 2 (Homo sapiens) (UniProt P09038); test: basic fibroblast growth factor binding to printed compounds – biochemical, small-molecule microarray, 635/667 nm fluorescence, primary screen (AID 1133); settings: FGF2, fluorescence 635/667, higher = more signal
Chain of Fibroblast growth factor 2 (Homo sapiens) (P09038 whole entry, looked up): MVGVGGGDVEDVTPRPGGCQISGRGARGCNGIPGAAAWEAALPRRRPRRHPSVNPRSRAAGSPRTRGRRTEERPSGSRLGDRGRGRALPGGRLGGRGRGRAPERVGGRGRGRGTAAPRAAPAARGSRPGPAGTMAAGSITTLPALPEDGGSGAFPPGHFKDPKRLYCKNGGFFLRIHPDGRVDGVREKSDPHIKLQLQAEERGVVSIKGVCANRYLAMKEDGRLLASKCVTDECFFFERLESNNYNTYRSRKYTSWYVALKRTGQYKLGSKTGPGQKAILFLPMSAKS

[15] = JC-1 mitochondrial potential readout, lung cancer cells – cell-based, A549, JC-1 fluorescence, basal, 24 h, 100 nL, profiling panel (AID 1138); settings: higher = more signal;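 further: A549 lung adenocarcinoma cells under basal conditions with no added stimulus; test concentration not given here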
Lefty1 = Lefty1 protein binding to printed compounds – biochemical, small-molecule microarray, 635/667 nm fluorescence, primary screen (AID 1139); settings: fluorescence 635/667, higher = more signal
[16] = system: wheat germ agglutinin (Triticum aestivum), Alexa647-labelled; test: Alexa647-WGA lectin binding to printed small molecules – biochemical, small-molecule microarray, 635/667 nm fluorescence, artefact control for SMM control-protein annotation, profiling panel (AID 1140); settings: WGA-A647 binding, 635 nm fluorescence, higher = more signal;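 further: score merges 667 nm feature emission with signal to noise over triplicate slides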
[17] = biological target: Luciferin 4-monooxygenase (Photinus pyralis) (UniProt P08659); test: inhibition of purified Photinus pyralis luciferase – biochemical, luminescence, purified enzyme, 2006 set, primary screen (AID 1141); settings: purified firefly luciferase, SteadyGlo luminescence, 30 min; higher = more signal, called active from +8 up or from −8 down;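 further: cell-free assay with purified firefly luciferase at 100 ng per well in PBS; test concentration not given here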
Chain of Luciferin 4-monooxygenase (Photinus pyralis) (P08659 whole entry, looked up): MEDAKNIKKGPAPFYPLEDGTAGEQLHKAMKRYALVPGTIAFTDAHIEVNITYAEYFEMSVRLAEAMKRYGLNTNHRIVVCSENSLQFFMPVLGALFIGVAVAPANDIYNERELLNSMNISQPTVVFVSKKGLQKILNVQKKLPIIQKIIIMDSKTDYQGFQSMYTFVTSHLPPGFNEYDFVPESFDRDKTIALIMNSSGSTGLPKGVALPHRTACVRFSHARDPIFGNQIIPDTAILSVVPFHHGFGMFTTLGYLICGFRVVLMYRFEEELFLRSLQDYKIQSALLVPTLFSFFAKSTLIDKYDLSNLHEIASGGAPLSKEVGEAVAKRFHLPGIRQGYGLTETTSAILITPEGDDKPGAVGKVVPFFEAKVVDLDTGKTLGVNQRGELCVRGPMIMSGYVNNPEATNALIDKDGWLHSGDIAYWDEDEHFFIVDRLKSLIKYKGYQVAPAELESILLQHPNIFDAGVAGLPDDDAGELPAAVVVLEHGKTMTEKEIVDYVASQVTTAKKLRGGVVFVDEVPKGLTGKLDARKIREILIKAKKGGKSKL

SMILES	composite z-score (Albumin (Bos taurus))	composite Z-score [1]	composite z-score [2]	composite z-score [3]	composite z-score [4]	composite z-score [5]	composite z-score [6]	composite z-score (Sam68 (KHDRBS1))	composite z-score [7]	composite z-score [8]	composite z-score [9]	composite z-score [10]	composite z-score [11]	composite z-score [12]	composite z-score [13]	composite z-score [14]	z-score [15]	composite z-score (Lefty1)	composite z-score [16]	z-score [17]
C=C(CCCC)/C(=C/C[C@@H](OC(C)=O)c1ccc(CO)o1)c1cnc2ccccc2c1	0.333	-0.117 (inactive)	0.185	-0.0684	0.476	1.45	1.17	1.3	1.03	0.875	1.12	1.21	0.119	0.948	1.31	1.54	-0.587	1.51	1.27	-3.09 (inactive)
CCOC(=O)C[C@H]1[C@H](OC(=O)c2cc3ccccc3oc2=O)[C@@H](NC(=O)CC(C)C)c2cc(OCCCO)ccc2N1C(=O)Cc1ccc(OC)cc1	0.136	0.642 (inactive)	-0.0376	-0.146	0.607	0.935	0.18	0.887	0.0676	0.433	0.0111	0.43	-0.0515	0.942	0.642	0.443	0.613	0.849	0.158	0.411 (inactive)
O=C1[C@H]2C=C(I)[C@H](C[C@@H]2OCCCCCCO)[C@@]12CO2	0.683	0.047 (inactive)	0.0876	-0.112	0.751	-0.298	-0.16	-0.747	1.24	-1.05	-0.624	-0.334	-0.0716	-0.312	1.12	0.888	0.368	1.07	-0.291	0.683 (inactive)
COCC(=C=CC[C@H](O)c1ccccc1OCCO)C[C@H](O)COCc1ccccc1	0.816	0.0117 (inactive)	0.304	-0.148	0.505	2.08	1.81	1.14	0.0973	0.245	2.34	1.19	0.516	0.272	0.792	0.659	1.26	0.632	0.0903	-1.06 (inactive)
CCCCCC1=C2CNC(CC(C)C)(C(=O)OC)C=C2C(C)C1=O (stereo not given)	0.624	-0.378 (inactive)	0.376	0.0453	0.495	1.9	0.602	1.18	-0.861	0.232	0.654	1.17	1.61	0.955	-0.127	-0.544	0.326	-0.145	0.955	-0.0622 (inactive)
CO[C@H]1O[C@H](CO)[C@@H](OC(=O)Nc2ccccc2)[C@H](OC(=O)Nc2ccccc2)[C@H]1OC(=O)Nc1ccccc1	0.729	-0.375 (inactive)	-0.0918	-0.0567	0.521	2.45	0.373	1.3	-0.0958	1.15	2.2	1.26	0.972	1.01	0.943	1.02	0.281	0.389	0.791	1.15 (inactive)
CC1=C([C@H](O)CCc2ccccc2)[C@H](CO)n2c(=O)n(-c3ccccc3)c(=O)n2C1	-0.348	0.51 (inactive)	-0.187	-0.199	-0.3	-0.35	-0.603	-0.308	0.443	-0.0316	-0.56	-0.37	-0.168	-0.178	0.155	0.302	1.18	0.27	-0.137	-0.728 (inactive)
COc1ccc([Si](C)(C)[C@H]2[C@H](CCO)O[C@@]3(C(=O)N(Cc4ccc(NC(=O)[C@H](C)O)cc4)c4ccccc43)[C@@H]2C)cc1	0.494	0.515 (inactive)	0.0643	-0.164	0.488	1.9	0.0861	1.32	0.101	0.897	1.4	1.23	0.382	0.68	0.728	0.634	-1.45	0.568	0.355	-0.234 (inactive)
CC(C)=CCCC(C)=CC(O)C1C=CC2C(=O)NC(=O)C2N1Nc1ccccn1 (stereo not given)	0.408	0.992 (inactive)	0.254	0.0047	0.725	0.39	0.969	1.25	1.43	0.932	1.97	1.08	-0.097	0.868	1.39	1.7	0.966	1.54	0.73	-1.17 (inactive)
O=C(O)[C@H](Cc1ccccc1)n1cc(C2(O)CCCCC2)nn1	0.568	0.217 (inactive)	0.0191	-0.147	0.54	1.46	0.0496	1.01	-0.0151	0.463	0.689	0.357	0.736	0.52	0.142	0.278	-0.141	0.676	0.0402	-0.0102 (inactive)
CCCCC(=C=CC[C@H](O)c1ccc(CO)o1)CCO	0.86	-0.334 (inactive)	-0.0544	-0.0404	0.54	0.143	-0.311	0.864	0.386	0.689	0.149	0.661	0.323	-0.884	0.986	0.662	0.164	0.738	0.0416	-0.783 (inactive)
O=C(NC1CC1)[C@@H]1c2ccccc2C(=O)N(CC23CC4CC(CC(C4)C2)C3)[C@H]1c1ccc(CO)cc1	0.654	-0.0662 (inactive)	0.183	-0.0495	0.388	2.18	0.99	1.31	1.16	1.16	1.17	1.12	0.476	0.919	1.44	1.28	0.0467	1.33	0.33	0.7 (inactive)
CC(C)[Si](C#CCCc1ccccc1)(O[C@H](c1ccccc1)c1cn(Cc2ccccc2)nn1)C(C)C	0.246	0.546 (inactive)	0.073	-0.115	0.204	1.12	0.0218	1.02	0.721	0.949	0.269	1.09	0.104	0.642	0.709	0.368	0.26	0.919	0.782	0.898 (inactive)
C=C(CCCC)C(=O)CC[C@H](OC(=O)c1ccccc1-c1ccccc1C(=O)O)c1ccc(OCCO)cc1	0.763	-0.235 (inactive)	0.184	-0.185	0.573	1.2	-0.0334	0.958	0.0139	0.969	0.321	0.632	-0.0609	0.0905	0.571	1.26	0.128	1.1	0.708	-1.95 (inactive)
O=C(NCCN1CCOCC1)[C@@H]1c2ccccc2C(=O)N(Cc2ccccc2C(F)(F)F)[C@H]1c1ccc(CO)cc1	0.0089	-0.141 (inactive)	-0.425	-0.108	0.341	-0.0272	2.49	1.29	-0.93	0.0882	-1.48	0.0783	-0.331	-0.676	-0.2	-0.0425	2.63	-1.24	0.708	-0.676 (inactive)
CCOC(=O)C1=CC[C@@H](c2ccc(OC)cc2)N(S(=O)(=O)c2ccc(C)cc2)[C@H]1CC	0.894	-0.0608 (inactive)	0.164	0.0684	0.579	1.85	0.133	1.33	-0.483	1.07	1.17	1.22	0.493	0.993	0.995	0.873	2.69	0.689	0.902	1.24 (inactive)
COc1cc(CO)cc(I)c1O[C@H]1C=C(C(=O)NCCO)C[C@@H]2O[C@H]12	-0.39	1.49 (inactive)	-0.0311	-0.0596	0.465	1.07	0.0543	1.3	1.36	1.01	0.426	1.22	0.572	0.4	1.52	2.13	-0.976	1.37	0.308	0.847 (inactive)
COCCOC(=O)N1C(=O)[C@@]2(c3cc(C#CCC(C(=O)OC)C(=O)OC)ccc31)[C@H](C(=O)Nc1nc3ccccc3s1)[C@H]1C(=O)O[C@H](c3ccccc3)[C@H](c3ccccc3)N1[C@@H]2c1ccc(OCCO)cc1	-0.978	1.21 (inactive)	0.414	0.0328	0.487	1.24	0.705	1.29	1.32	1.18	2.33	0.988	0.35	0.746	1.39	1.79	-2.33	1.64	0.44	-4.07 (inactive)
COc1ccc(C(=O)Nc2ccc3c(c2)[C@@]2(O[C@H](CCO)[C@@H]([Si](C)(C)c4ccc(OC)cc4)[C@@H]2C)C(=O)N3Cc2ccccc2)cc1	-0.351	0.004 (inactive)	-0.0647	-0.0357	0.124	0.88	0.556	0.973	0.268	0.637	0.829	0.989	0.397	0.592	1.25	1.45	-1.3	0.792	0.413	-0.585 (inactive)
C[N+](C)(C)CCCCNC(=O)[C@H]1C[C@H]2C(=O)N[C@@H](Cc3ccccc3)C(=O)N2[C@H]1c1cccc(OCCO)c1	-1.43	0.466 (inactive)	0.0401	-0.1	0.542	1.71	1.3	0.669	1.5	1.1	2.93	0.566	0.193	0.578	1.48	1.87	-0.243	1.69	-0.4	-0.598 (inactive)
CCN(CC)c1ccc(N2CC=CC34O[C@@H]5C=CCCOC(=O)C5[C@H]3C(=O)N(C(C)CO)[C@@H]4C2=O)cc1 (stereo not given in full)	0.653	0.195 (inactive)	0.102	-0.159	0.835	-0.806	0.385	-0.304	-0.0271	-0.361	1.72	0.649	0.339	-0.943	0.461	-0.199	0.337	0.399	0.329	-0.421 (inactive)
